According to ChEMBL document CHEMBL4513146, “CO-ADD screening of Karazin Kharkiv National University (Ukraine) compounds”:
Entries with a potency or affinity are not part of this list.

How the values were obtained:
Staphylococcus aureus = details: Concentration 32 ug.mL-1;; ASSAY_TEST Inhibition of Bacterial Growth; detection method Absorption (OD600); MEDIA CAMHB; plate type 384well; NBS; CORNING #3640; time 18 hr
Escherichia coli = details: Concentration 32 ug.mL-1;; ASSAY_TEST Inhibition of Bacterial Growth; detection method Absorption (OD600); MEDIA CAMHB; plate type 384well; NBS; CORNING #3640; time 18 hr

| SMILES | Inhibition (Staphylococcus aureus) | Inhibition (Escherichia coli) |
| --- | --- | --- |
| CC(C)Cn1c(=O)c2ccc(C(=O)NC3CCCCC3)cc2n2c(=O)n(CC#N)nc12 | 8.84% | -0.16% |
| COc1cccc(Sc2nc3ccccc3n3c(=O)n(CC(=O)Nc4cc(C)cc(C)c4)nc23)c1 | 0.14% | 3.24% |
| Cc1nnc2c(=O)n(CC(=O)NC3CCCC3)c3ccccc3n12 | 4.23% | -6.29% |
| Cc1ccccc1CN(c1ccc(C(C)C)cc1)S(=O)(=O)c1cccn2c(C)nnc12 | 9.54% | -1.18% |
| Cc1ccc(Cl)cc1NC(=O)CSc1nc2ccccc2n2c(C(C)C)nnc12 | 0.87% | -1.5% |
| CC(=O)c1ccc(NC(=O)Cn2nc3c4cc(-c5ccc(Cl)cc5)nn4ccn3c2=O)cc1 | 8.4% | 0.52% |
| Cc1cc2nn(CC(=O)Nc3ccc(F)cc3F)c(=O)n2c(Nc2ccc(F)c(C)c2)n1 | 5.82% | -5.59% |
| Cc1cccc(NC(=O)Cn2c(=O)c3nnc(C(C)C)n3c3ccccc32)c1 | 1.06% | -8.16% |
| CC(C)c1ccc(NC(=O)Cn2nc3c(Sc4ccccc4)nccn3c2=O)cc1 | -14.37% | -14.79% |
| CCOc1ccc(-n2ccn3c(SCC(=O)c4c(C)[nH]c5ccccc45)nnc3c2=O)cc1 | -0.13% | -15.25% |
| Cc1ccc(N(Cc2ccccc2)S(=O)(=O)c2ccc3nncn3c2)cc1F | -5.44% | -9.13% |
| COc1ccc(OC)c(NC(=O)Cn2nc3ccc(SCc4ccc(Cl)cc4)nn3c2=O)c1 | -2.6% | -8.88% |
| O=C(CSc1nnc2c(=O)n(-c3ccccc3)ccn12)Nc1cccc(F)c1 | 13% | -3.48% |
| Cc1cccc(NC(=O)Cn2nc3ccc(SC(C)(C)C)nn3c2=O)c1 | 3.72% | -1.06% |
| COc1ccc(-c2cc3c4nnc(CCC(=O)N5CCN(c6ccccc6F)CC5)n4ccn3n2)cc1 | 13.19% | 1.66% |
| CCOc1ccc(-n2ccn3c(SCC(=O)Nc4cc(F)ccc4F)nnc3c2=O)cc1 | -3.91% | 1.2% |
